{"source": "PubChem BioAssay (NCATS)", "note": "Inconclusive results are not listed. Active and inactive are the calls of the source. Calls come from the whole dose curve; as a rule, active = well fitted inhibition curve with a large enough effect in the signal ratio, with a control signal flat (not every such curve was filed as active); inconclusive = small, poorly fitted or top-dose-only effect, or effect the other way, or a change in a side signal; inactive = flat fitted curve, though single readings scatter; the % refers to the signal ratio.", "data": [{"target": "Glucocorticoid receptor (Homo sapiens) (UniProt P04150)", "sequence (P04150 whole entry, looked up)": "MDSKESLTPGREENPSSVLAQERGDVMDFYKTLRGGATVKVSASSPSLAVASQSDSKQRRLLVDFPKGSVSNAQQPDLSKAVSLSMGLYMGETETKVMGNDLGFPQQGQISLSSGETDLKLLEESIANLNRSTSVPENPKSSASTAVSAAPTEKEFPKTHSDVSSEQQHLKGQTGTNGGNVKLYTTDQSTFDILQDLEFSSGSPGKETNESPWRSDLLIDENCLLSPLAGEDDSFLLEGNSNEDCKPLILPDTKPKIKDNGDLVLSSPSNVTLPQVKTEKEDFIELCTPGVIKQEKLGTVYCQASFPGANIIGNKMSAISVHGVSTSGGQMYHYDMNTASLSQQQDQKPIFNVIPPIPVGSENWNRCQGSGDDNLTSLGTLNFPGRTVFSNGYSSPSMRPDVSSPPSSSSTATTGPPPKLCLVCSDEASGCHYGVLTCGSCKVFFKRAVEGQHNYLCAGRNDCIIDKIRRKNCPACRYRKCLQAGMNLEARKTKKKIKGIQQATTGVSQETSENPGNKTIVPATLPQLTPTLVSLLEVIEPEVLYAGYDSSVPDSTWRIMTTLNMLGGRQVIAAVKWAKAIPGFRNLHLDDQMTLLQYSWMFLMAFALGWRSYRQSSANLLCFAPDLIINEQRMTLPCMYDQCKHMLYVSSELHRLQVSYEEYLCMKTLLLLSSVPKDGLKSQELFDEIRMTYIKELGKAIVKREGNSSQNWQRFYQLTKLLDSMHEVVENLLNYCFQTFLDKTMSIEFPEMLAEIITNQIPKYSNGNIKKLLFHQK", "test": "qHTS assay for small molecule antagonists of glucocorticoid receptor signaling (AID 588533)", "settings": "HeLa MMTV-bla, GRE beta-lactamase ratio, antagonist mode, 18 h; series mostly up to 76.8 µM", "from_the_text": "NIH Chemical Genomics Center [NCGC] U.S. Environmental Protection Agency [EPA] National Institutes of Environmental Health Sciences [NIEHS] National Toxicology Program [NTP] NCGC Assay Overview The Glucocorticoid receptor (GR), a nuclear receptor subfamily member and its natural ligands includes […] etc. The GR is a validated drug target for inflammation. GR ligands such as dexamethasone are clinically available as anti-inflammatory drugs. Glucocorticoids implicate a role in carbohydrate, protein and lipid metabolisms and programmed cell death. They are also a component of many chemotherapy regimens for the treatment of leukemias, lymphomas, and myelomas because of their role in the induction of apoptosis.\nNCGC Assay Protocol Summary Using a beta-lactamase reporter-gene under control of glucocorticoid response element (GRE), a cell-based assay [CellSensor MMTV-bla HeLa cell line assay developed by Invitrogen] was used to measure GR ligands signaling. CellSensor MMTV-bla HeLa cells were used with assay medium containing 1% charcoal/dextran treated FBS, 0.1 mM NEAA, 1 mM sodium pyruvate and 25mM HEPES. The assay was performed in clear bottom black Greiner 1536-well plates. Library compounds were measured for their ability to inhibit the reporter gene activity. Compounds were screened in a titration series in 1536-well format. […] Data was normalized relative to Dexamethasone control (2 nM, 100%), and DMSO only wells (basal, 0%). Concentration-response titration points for each compound were fitted to the Hill equation yielding concentrations of half-maximal inhibition (IC50) and maximal response (efficacy) values. qHTS protocol for GR beta-lactamase assay in antagonist mode [Step] [Parameter] [Value] [Description] 1. Reagent; 5 uL; 1500 cells/well 2. Incubation; 37 C for 3-5 hrs 3. Compounds; 23 nL; 0.59 nM to 92 uM 4. […] Agonist (Stimulator); 1uL; Dexamethasone at 2 nM (final) concentration 6. Incubation; 37 C for 18 hrs 7. Detection reagent; 1 uL of CCF4-dye 8. Incubation; RT for 2 hrs 9. Detection; Fluorescence; Envision plate reader", "values": [{"smiles": "CCCCC(CC)CO", "note": "(stereo not given)", "outcome": "inactive"}, {"smiles": "CCCCC(CC)COCC1CO1", "note": "(stereo not given)", "outcome": "inactive"}, {"smiles": "CNc1ccc([N+](=O)[O-])cc1", "outcome": "inactive"}, {"smiles": "O=Cc1ccccc1Cl", "outcome": "inactive"}, {"smiles": "CC(=O)Nc1ccccc1C", "outcome": "inactive"}, {"smiles": "Cc1cc(C2(c3cc(C)c(O)cc3C)OS(=O)(=O)c3ccccc32)c(C)cc1O", "outcome": "inactive"}, {"smiles": "CCOc1ccccc1N", "outcome": "inactive"}, {"smiles": "Nc1cc(Cl)c(N)c(Cl)c1", "outcome": "inactive"}, {"smiles": "O=C(Cl)c1ccccc1[N+](=O)[O-]", "outcome": "inactive"}, {"smiles": "O=c1[nH][nH]c(=O)c2cc([N+](=O)[O-])ccc12", "outcome": "inactive"}, {"smiles": "CCOc1cc(OCC)c(C(C)=O)cc1OCC", "outcome": "inactive"}, {"smiles": "C1CCCC1", "outcome": "inactive"}, {"smiles": "Nc1cc(S(=O)(=O)O)ccc1O", "outcome": "inactive"}, {"smiles": "N#CC1(O)CCCCC1", "outcome": "inactive"}, {"smiles": "Cc1nc2ccc(Cl)cc2[nH]1", "outcome": "inactive"}, {"smiles": "Cc1cc(C)cc(N)c1", "outcome": "inactive"}, {"smiles": "C1CCOC1", "outcome": "inactive"}, {"smiles": "FB(F)F", "outcome": "inactive"}, {"smiles": "CCCC(Cl)CCCC(Cl)CCC(Cl)CCC(Cl)CCC(Cl)CCCC(Cl)CCC", "note": "(stereo not given)", "outcome": "inactive"}, {"smiles": "CCCCC(C=O)CC", "note": "(stereo not given)", "outcome": "inactive"}, {"smiles": "CCC(C)O", "note": "(stereo not given)", "outcome": "inactive"}, {"smiles": "CC(C)C=O", "outcome": "inactive"}, {"smiles": "FC(F)(F)c1cccc(Cl)c1", "outcome": "inactive"}, {"smiles": "Cc1cc(C)cc([N+](=O)[O-])c1", "outcome": "inactive"}, {"smiles": "S=C([S-])NCCNC(=S)[S-].[Zn+2]", "outcome": "inactive"}, {"smiles": "Cc1ccccc1C=O", "outcome": "inactive"}, {"smiles": "C=CCCCC", "outcome": "inactive"}, {"smiles": "O=C(Cl)c1cccc([N+](=O)[O-])c1", "outcome": "inactive"}, {"smiles": "c1ccc2n[nH]nc2c1", "outcome": "inactive"}, {"smiles": "C/C(C=O)=C/c1ccccc1", "outcome": "inactive"}, {"smiles": "Cc1cccc(C)c1", "outcome": "inactive"}, {"smiles": "CC1CCC2CC1C2(C)C", "note": "(stereo not given)", "outcome": "inactive"}, {"smiles": "O=C(O)c1cccc([N+](=O)[O-])c1", "outcome": "inactive"}, {"smiles": "CCC(C)(C)C(=O)O", "outcome": "inactive"}, {"smiles": "Cc1cc(C)c(N)cc1C", "outcome": "inactive"}, {"smiles": "CC(C)=C1CCC(C)CC1=O", "note": "(stereo not given)", "outcome": "inactive"}, {"smiles": "CCCCCCC=O", "outcome": "inactive"}, {"smiles": "CC=O", "outcome": "inactive"}, {"smiles": "CN(C)c1cccc(O)c1", "outcome": "inactive"}, {"smiles": "CO[Si](CCCNCCC[Si](OC)(OC)OC)(OC)OC", "outcome": "inactive"}]}]}
